aGlu spleen mod – inhibits or activates alpha-glucosidase in human spleen homogenate; P10253; human spleen homogenate, 4-MU-alpha-glucoside fluorescence; Potency, µM (top dose mostly 79.9 µM), hits mostly inhibitors; 240,000 tested, 0.006% active; AID 2112
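Compounds were titrated against alpha-glucosidase in spleen homogenate at pH 5.0, with 1 mM 4-methylumbelliferyl substrate for 40 min at 37 C. Reactions were quenched with pH 10 NaOH/glycine and fluorescence measured.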
GAA inh – inhibitors of human lysosomal alpha-glucosidase; purified human GAA, 4-MU-alpha-glucoside fluorescence; Potency, µM (series often up to 76.9 µM), actives largely listed as inhibitors; 200,000 tested, 0.005% active; AID 1466
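Human enzyme at 4 nM with 400 uM 4-methylumbelliferyl-alpha-D-pyranoside, citrate/phosphate buffer pH 5.0, 0.005% Tween-20, 20 min at room temperature. Compounds up to 77 uM. 4-MU fluorescence (Ex 365/Em 440) read after NaOH/glycine stop; AC50 from Hill fit.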
LMNA splice mod – changes lamin A minigene splicing in HeLa cells. HeLa LMNA splicing GFP/RFP minigene ratio, 48 h. Potency, µM (titrated, usually from 46.1 µM), hits mostly inhibitors. 200,000 tested, 0.01% active. AID 1487; active means well fitted inhibition curve with a large enough effect in the signal ratio, with a control signal flat, not every such curve was filed as active; inconclusive means small, poorly fitted or top-dose-only effect, or effect the other way, or a change in a side signal; the % refers to the signal ratio
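S3 HeLa stable clones carrying a lamin A-EGFP splicing minigene plus DsRed2 were seeded at 600 cells/well in Opti-MEM with 2% FBS, pin-dosed and incubated 48 h at 37°C. Acumen cytometry (488 nm) gave the GFP/RFP total-intensity ratio.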
GAA glycogen mod – alters human alpha-glucosidase cleavage of glycogen; 300,000 tested, 0.38% active; Potency, µM (doses to about 76.4 µM), hits mostly inhibitors; recombinant GAA, glycogen substrate, Amplex Red glucose oxidase fluorescence; AID 2100; P10253;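 further: the screen sought inhibitors and activators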
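Recombinant enzyme (4 nM final) with compounds titrated up to 77 uM and bovine liver glycogen (30 ug) in citrate pH 5.0, 0.01% Tween-20, 37 C 40 min. Released glucose detected by Amplex Red/glucose oxidase (Ex 573/Em 610); AC50 from Hill fits.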
N370S GC mod – inhibits or activates N370S mutant glucocerebrosidase. Potency, µM (doses to about 59.4 µM), hits mostly inhibitors. P04062. AID 2101. N370S GC spleen homogenate, 4MU-glucoside fluorescence. 330,000 tested, 0.092% active
Large screens that a line does not name were inactive. In the library only some 0.41% were active in any assay of this set; here they are far more common. Unless noted, the call rests on the fitted dose curve; in most records, active means well fitted curve in the direction sought with a large enough effect; inconclusive means small, poorly fitted or top-dose-only effect, or another doubt; inactive means no such curve, though single readings can be large; an effect the other way counts as inactive or inconclusive.

Cc1ccc(C)c(CN2C(=O)c3ccccc3S(=O)(=O)c3ccc(C(=O)N4CCN(c5ccccn5)CC4)cc32)c1	none (no result: aGlu spleen mod, GAA inh, LMNA splice mod, N370S GC mod)
c1ccc2c(c1)Nc1cc3ccccc3cc1S2	GAA glycogen mod inconclusive
Cc1c(NC(=O)Nc2ccc(Cl)cc2Cl)c(=O)n(-c2ccccc2)n1C	none (no result: LMNA splice mod)
Cc1ccccc1CNC(=O)CCCn1c(=O)c2cccn2c2ccccc21	LMNA splice mod inconclusive (no result: aGlu spleen mod, GAA inh, N370S GC mod)
O=c1cc2c(=O)oc3cc(O)c(O)oc3c2c(O)c1O	GAA glycogen mod 8.9µM
CCCOc1ccc(-c2nc(C#N)c(NCCCn3ccnc3)o2)cc1	GAA glycogen mod 31µM
O=C(NCC(c1cccnc1)N1CCc2ccccc2C1)C(=O)Nc1cccc(Cl)c1 (centres undefined)	GAA glycogen mod inconclusive (no result: aGlu spleen mod, GAA inh, N370S GC mod)
Cc1ccc(-c2nc(Nc3ccc(N4CCOCC4)cc3)c3ccccc3n2)cc1	N370S GC mod 14µM (no result: GAA inh, LMNA splice mod)
COc1cc(Cn2c(-c3ccc(O)c(OC)c3)nc3ccccc32)ccc1O	GAA glycogen mod 28µM (no result: GAA inh, LMNA splice mod)
CCN(CC)c1ccc(-c2nc3cnccn3c2NC2CCCC2)cc1	LMNA splice mod inconclusive, GAA glycogen mod 9.9µM
C1=Cc2ccccc2Nc2ccccc21	GAA glycogen mod 16µM (no result: GAA inh, LMNA splice mod)
COc1ccc(-c2nc3ccccc3n2Cc2ccccc2)cc1	none
CC(=O)OCC1=C[C@H]2[C@@H]3C(C)(C)[C@]3(OC(C)=O)C[C@@H](C)[C@]2(O)[C@@H]2C=C(C)C(=O)[C@@]2(O)C1	none (no result: GAA inh, LMNA splice mod, GAA glycogen mod)
C=CCOC(=O)NC(c1ccc(F)c(F)c1)C(C(=O)CCl)C(=O)OC (centres undefined)	none (no result: GAA inh, LMNA splice mod, GAA glycogen mod)
c1cn2c(NC3CCCCC3)c(-c3ccc(SC4CCCCC4)cc3)nc2cn1	none (no result: aGlu spleen mod, GAA inh, LMNA splice mod, GAA glycogen mod)
Brc1ccc2nc(-c3ccncc3)c(NC3CCCC3)n2c1	LMNA splice mod inconclusive, GAA glycogen mod 9.9µM
Cc1c(NCc2cc(Cl)cc(Cl)c2O)c(=O)n(-c2ccccc2)n1C	LMNA splice mod inconclusive, GAA glycogen mod 10µM
O=C1OCC(CO)(CO)N=C1NNc1cc(Cl)ccc1Cl	GAA glycogen mod 8.9µM
N#CC1=C(SCC(=O)c2cc3ccccc3oc2=O)NC(=O)C(C#N)C12CCCC2 (centres undefined)	GAA glycogen mod 22µM
C=C1CCN(C(Cc2ccccc2)C(=O)NCc2ccc(Cl)c(Cl)c2)S(=O)(=O)c2ccccc21 (centres undefined)	none (no result: GAA inh, LMNA splice mod, GAA glycogen mod)
Cc1ccc(OCc2cc(=O)n3c4c(sc3n2)CCCC4)cc1C	none (no result: aGlu spleen mod, GAA inh, LMNA splice mod, N370S GC mod)
COc1cccc(-n2sc3c(c2=S)-c2cc(OC)ccc2NC3(C)C)c1	LMNA splice mod inconclusive, GAA glycogen mod 40µM
Cc1c(NC(=O)Nc2c(Cl)cccc2Cl)c(=O)n(-c2ccccc2)n1C	none (no result: GAA inh, LMNA splice mod)
COc1c(O)cc2c(=O)oc3c(OC)c(O)cc4c(=O)oc1c2c34	none (no result: GAA inh, LMNA splice mod, GAA glycogen mod)
Cc1c(NS(=O)(=O)c2ccc3nc(COc4ccccc4Cl)[nH]c3c2)c(=O)n(-c2ccccc2)n1C	none
c1ccc(Nc2nc(-c3ccccc3)nc3ccccc23)cc1	N370S GC mod inconclusive (no result: aGlu spleen mod, GAA inh, LMNA splice mod)
O=C1OCC(CO)(CO)N=C1NNc1ccccc1[N+](=O)[O-]	GAA glycogen mod inconclusive (no result: GAA inh, LMNA splice mod)
O=S(=O)(NC1c2cccc3cccc(c23)C1N1CCNCC1)c1ccc(Cl)cc1 (centres undefined)	N370S GC mod 7.1µM (no result: LMNA splice mod)
Oc1ccc(O)c(Cc2nc3ccccc3s2)c1	LMNA splice mod inconclusive, GAA glycogen mod 5.6µM
c1ccc(Nc2nc(-c3ccoc3)nc3ccccc23)cc1	LMNA splice mod inconclusive, N370S GC mod 13µM (no result: GAA inh, GAA glycogen mod)
CCOc1ccc(N2CC(c3nc4ccccc4n3Cc3cccc(Cl)c3)CC2=O)cc1 (centres undefined)	none (no result: aGlu spleen mod, GAA inh, LMNA splice mod, N370S GC mod)
CC(Sc1nc(NCc2ccccc2)nc(N(C)C)n1)C(=O)Nc1ccccc1 (centres undefined)	none
CCN(CC)CCC(c1ccc(N(C)C)cc1)c1c(OC)cc(OC)c2c(C)cc(=O)oc12 (centres undefined)	none (no result: GAA inh, LMNA splice mod, GAA glycogen mod)
O=S(=O)(NCCS(=O)(=O)N1CCN(c2ccccc2F)CC1)c1ccc(Cl)cc1	none (no result: aGlu spleen mod, GAA inh, GAA glycogen mod, N370S GC mod)
CCCn1cc(S(=O)(=O)c2cc(C)ccc2C)c(=O)c2cc(F)c(N3CCN(CC)CC3)cc21	none (no result: aGlu spleen mod, GAA inh, N370S GC mod)
CC(=O)C(Sc1nc(N(C)C)nc(N(C)C)n1)C(=O)Nc1ccccc1 (centres undefined)	LMNA splice mod inconclusive, GAA glycogen mod 20µM
Cc1ccc(-c2cc(C(=O)N3CCN(S(=O)(=O)c4ccc(Br)s4)CC3)[nH]n2)c(C)c1	GAA glycogen mod 8.9µM (no result: aGlu spleen mod, GAA inh, N370S GC mod)
COc1cc(O)c2c(c1)oc(=O)c1c3cc(O)c(O)cc3oc21	none (no result: GAA inh, LMNA splice mod, GAA glycogen mod)
Cc1c(NCc2nc3ccccc3[nH]2)c(=O)n(-c2ccccc2)n1C	GAA glycogen mod 11µM
CCc1ccc(-n2c(=O)c3ccc(C(=O)NCCc4ccccc4)cc3n(Cc3ccccc3C#N)c2=O)cc1	none (no result: aGlu spleen mod, GAA inh, LMNA splice mod, N370S GC mod)
NC1(C(=O)O)CCc2cc(C(=O)O)ccc21 (centres undefined)	none (no result: GAA inh, GAA glycogen mod)
Nc1ncnc2c1nc(N1CCCCC1)n2[C@@H]1O[C@@H]2COP(=O)(O)O[C@H]2[C@H]1O	none (no result: GAA inh, LMNA splice mod, GAA glycogen mod)
CC(C)C[C@H](NC(=O)CNC(=O)[C@H](C)NC(=O)[C@H](CC(C)C)NC(=O)[C@H](CCCNC(=N)N)NC(=O)[C@H](Cc1cnc[nH]1)NC(=O)[C@@H](NC(=O)[C@@H](NC(=O)[C@@H]1CSSC[C@H](NC(=O)[C@@H](N)CO)C(=O)N[C@@H](CC(N)=O)C(=O)N[C@@H]([C@@H](C)O)C(=O)N[C@@H](C)C(=O)N[C@@H]([C@@H](C)O)C(=O)N1)C(C)C)[C@@H](C)O)C(=O)N[C@@H](CC(C)C)C(=O)N[C@@H](CO)C(=O)N[C@@H](CCCNC(=N)N)C(=O)N[C@@H](CO)C(=O)NCC(=O)NCC(=O)N[C@H](C(=O)N[C@H](C(=O)N[C@@H](CCCCN)C(=O)N[C@@H](CC(=O)O)C(=O)N[C@@H](CC(N)=O)C(=O)N[C@@H](Cc1ccccc1)C(=O)N[C@H](C(=O)N1CCC[C@H]1C(=O)N[C@H](C(=O)N[C@@H](CC(N)=O)C(=O)N[C@H](C(=O)NCC(=O)N[C@@H](CO)C(=O)N[C@@H](CCCCN)C(=O)N[C@@H](C)C(=O)N[C@@H](Cc1ccccc1)C(N)=O)C(C)C)[C@@H](C)O)C(C)C)C(C)C)C(C)C	none (no result: GAA inh, LMNA splice mod, GAA glycogen mod)
Cc1c(NCc2cc(Cl)ccc2O)c(=O)n(-c2ccccc2)n1C	GAA glycogen mod 13µM
CC(C)(C)n1nnnc1C(c1ccncc1)N1CCN(c2ccc(O)cc2)CC1 (centres undefined)	GAA glycogen mod 18µM
